# A selection: hits, their analogues and other compounds. The true share with any hit is near 11%.
# USP30 inh: inhibitors of human USP30 deubiquitinase. AID 1645860. purified USP30, Ub-rhodamine cleavage fluorescence. inhibition, % at 25 µM. hit rate 5.3% among 47,000
# OTUD3 block: blocks human OTUD3 ubiquitin-rhodamine cleavage; hit rate 0.7% among 47,000; purified OTUD3, Ub-rhodamine fluorescence, 2 h; inhibition, % at 25 µM
# USP17 block: inhibitors of human USP17 deubiquitinase; A8MUK1; purified USP17, Ub-rhodamine cleavage fluorescence, 3 h; inhibition, % at 50 µM; hit rate 6.5% among 47,000
# Target sequence (A8MUK1 whole entry, looked up): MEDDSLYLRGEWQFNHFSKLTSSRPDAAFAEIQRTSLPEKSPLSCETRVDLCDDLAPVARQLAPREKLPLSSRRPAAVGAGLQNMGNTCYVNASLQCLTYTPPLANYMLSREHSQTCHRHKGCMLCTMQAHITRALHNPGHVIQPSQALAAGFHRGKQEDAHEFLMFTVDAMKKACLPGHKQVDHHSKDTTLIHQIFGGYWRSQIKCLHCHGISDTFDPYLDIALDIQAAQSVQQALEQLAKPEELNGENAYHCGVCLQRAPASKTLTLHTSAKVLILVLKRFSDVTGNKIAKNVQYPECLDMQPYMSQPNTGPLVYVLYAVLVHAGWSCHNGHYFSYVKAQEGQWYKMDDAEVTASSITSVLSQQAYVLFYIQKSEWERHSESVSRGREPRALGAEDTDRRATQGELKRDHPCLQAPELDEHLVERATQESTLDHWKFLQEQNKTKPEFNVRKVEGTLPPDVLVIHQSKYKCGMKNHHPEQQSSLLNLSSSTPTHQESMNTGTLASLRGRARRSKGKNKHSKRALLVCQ
# USP28 inh: blocks human USP28 ubiquitin-rhodamine cleavage | AID 1645857 | inhibition, % at 25 µM | purified USP28, Ub-rhodamine cleavage fluorescence, 30 min | hit rate 3% among 47,000 | Q96RU2
# Hits are given with their value; – = inactive; · = no result shown. Cut-off read from the data, not from the text of the source: active = inhibition above about 30%; inactive = the rest.
SMILES,USP30 inh,OTUD3 block,USP17 block,USP28 inh
COc1ccc(NC(=O)c2nnn(-c3cccc(C)c3)c2C)cc1,–,–,–,59
Oc1ccc(-c2nc3ccc(Cl)cn3c2NC2CCCCC2)cc1,–,–,67,–
c1ccc(-c2cc(-c3nnc4c5ccccc5cnn34)[nH]n2)cc1,–,–,47,–
Cc1cc(=O)n2c(n1)NC(N1CCOCC1)=NC2c1cccc(O)c1 (stereo not drawn),–,–,–,–
Cc1cccc(NC(=O)NCCc2cn(C)c3ncccc23)c1C,–,–,–,–
CNc1cc(C2CCCN(C(=O)c3cc(=O)n(C)c(=O)n3C)C2)ccn1 (stereo not drawn),–,–,–,–
O=S(=O)(Cc1nc(-c2ccc3c(c2)OCO3)no1)c1ccc(F)cc1,–,–,–,–
COc1ccc(NC(=O)c2ccccc2-c2nc(-c3ccc(Cl)cc3)no2)cc1OC,–,–,–,–
CN(C)c1cccc(C(=O)Nc2cc(-c3cccnc3)no2)c1,–,–,50.5,–
COc1ccc(OC(=O)CN(c2cccc(C(F)(F)F)c2)S(=O)(=O)c2ccccc2)cc1,–,–,–,–
COc1ccc(-c2cnnn2-c2ccc(NC(=O)c3c(F)cccc3F)cc2)cc1OC,83,–,·,–
COc1ccc(C(=O)Nc2cccc(S(=O)(=O)NC3=NCCCCC3)c2)cc1,–,–,–,39.9
COc1ccccc1N1CCN(S(=O)(=O)c2c(C)nc3sc(C)nn23)CC1,–,–,–,–
CCc1ccc(NC(=O)C(C)OC(=O)/C=C/c2ccc(S(=O)(=O)Nc3cccc(S(N)(=O)=O)c3)cc2)cc1 (stereo not drawn),–,–,33,–
CC1CCN(Cc2nnc(-c3cn(CC(=O)NC4CCCCC4)c4ccccc34)o2)CC1,60,–,35,–
CC(CCc1ccccc1)NC(=O)COc1ccc(Cl)c(Cl)c1 (stereo not drawn),–,–,–,31
CC(C)OCCCn1c(=O)c2ccccc2n2c(CCC(=O)NCc3ccc4c(c3)OCO4)nnc12,40,–,–,–
Nc1c(C(=O)NCCc2ccccc2)nnn1-c1ccc(F)cc1,–,–,61.4,–
CC(C)Cc1nc2sc3c(SCCc4ccccc4)ncnc3c2c2c1COC(C)(C)C2,–,–,–,–
Cc1cccc(NCc2cc(=O)n3cccc(C)c3n2)c1C,–,–,–,–
COc1ccccc1CNC(=O)Cc1cc(-c2ccc(Cl)cc2)on1,–,–,–,–
CCn1nc(C(C)C)cc1C(=O)N1CCCC1c1cc(N)nc(C)n1 (stereo not drawn),–,–,–,–
Nc1nonc1C(=O)NCCNCc1cccc(OCc2ccc(Cl)cc2)c1,–,–,–,55.6
COc1ccccc1C(=O)Nc1ccc(Cc2ccncc2)cc1,–,–,–,35
Cc1ccc(S(=O)(=O)N2CC(C(=O)NCc3ccncc3)C3(CCOCC3)C2)cc1C (stereo not drawn),–,–,–,–
SMILES,USP30 inh,OTUD3 block,USP17 block,USP28 inh
O=C(Cc1cccnc1)N[C@@H]1CC[C@@H](Oc2ccccc2)[C@@H](O)[C@@H]1O,–,–,31,–
O=C1NC(c2ccccc2)=N[C@@]12CC[C@@H]1CN(Cc3ccc(F)cc3)C[C@@H]12,–,–,–,–
CC(NC(=O)Cc1cc(-c2ccc(F)cc2)on1)c1ccccc1 (stereo not drawn),–,–,30.6,–
O=C(Cc1ccc(Cl)cc1)N1CCC2(CN(Cc3cccc(Cl)c3)C2)C1,–,–,–,–
CCc1ccc(C(CC(=O)Nc2ccc3c(c2)OCO3)NC(=O)C(F)(F)F)cc1 (stereo not drawn),–,–,–,–
COc1ccc(NC(=O)c2cnc(N3CCCCC3)nc2C)cc1OC,–,–,–,44.3
COc1ccc(N(CC(=O)Nc2ccc(OC)c(OC)c2)S(=O)(=O)c2c(C)nn(C)c2C)cc1,41,–,–,–
CCn1nc(C)c(C(=O)N2CCC(c3onc4c3CC(C(C)(C)C)CC4)CC2)c1C (stereo not drawn),–,–,–,–
O=C1CC(c2ccco2)Cc2nc(N3CCc4ccccc43)ncc21 (stereo not drawn),–,–,36.5,–
CC(C)(C)OC(=O)N1CCN(C(=O)Cn2c(=O)nc(-c3ccccc3)c3ccccc32)CC1,59,–,33,–
O=C(Cn1c(=O)[nH]c2c(-c3ccccc3F)c[nH]c2c1=O)NC1CCCCC1,–,–,–,–
CN(C)CCc1cc2c(c3c1ccc1ccccc13)OCO2,31,–,–,75
CCCCCCC1CC(=O)NC(Cc2ccccc2)C(=O)NC(C)C(=O)NC(CC(C)C)C(=O)O1 (stereo not drawn),–,–,–,–
CCC1Sc2cc(S(=O)(=O)CCC(=O)N3CCc4ccccc4C3)ccc2NC1=O (stereo not drawn),–,–,–,–
COc1cc2[nH]c(=O)n(CCCC(=O)N3CCC(C(N)=O)(N4CCCCC4)CC3)c(=O)c2cc1OC,–,–,–,–
Cc1ccc(CNC(=O)Cn2c(-c3ccccc3)nc(C)cc2=O)cc1,–,–,–,–
Cc1ccc(NC(=O)c2nnn(-c3ccccc3)n2)cc1F,–,–,–,55.7
Cc1ccc(NC(=O)c2cc(-c3ccncc3)n[nH]2)c(Cl)c1,83,–,64,60
COc1ccc(C(CNC(=O)c2cc(-c3ccc(C)c(C)c3)on2)N2CCOCC2)cc1 (stereo not drawn),35,–,–,–
O=C1NCc2ccccc2CC12CCN(Cc1cccc3ccccc13)C2 (stereo not drawn),32,–,–,–
O=C(CCc1ccc(S(=O)(=O)N2CCOCC2)cc1)NC(c1ccccc1)c1ccccc1,–,–,–,–
COc1ccc(N(CC(=O)Nc2cc(Cl)ccc2OC)S(=O)(=O)c2c(C)nn(C)c2C)cc1,–,–,–,–
O=C(Cc1cccc(F)c1)Nc1cc(-c2ccccn2)no1,–,–,–,–
CC1CCCCN1S(=O)(=O)c1ccc(C(=O)Nc2ccc(S(N)(=O)=O)cc2)cc1 (stereo not drawn),71,–,56,35
CCC(CC)C(=O)c1c[nH]c(C(=O)NCc2cccs2)c1,38.2,–,–,–
SMILES,USP30 inh,OTUD3 block,USP17 block,USP28 inh
Cc1cccc(NC(=O)Cn2c(-c3nc(C)no3)cccc2=O)c1,–,–,–,–
COc1cccc(C(=O)[C@H]2[C@]3(C(=O)Nc4ccccc43)[C@@H]3CCCN3[C@@]23C(=O)Nc2ccccc23)c1,–,–,–,–
COc1cccc(-c2cnc(NCCCOc3ccccc3)nc2-c2nccn2C)c1,–,–,–,–
Cc1ccc(S(=O)(=O)c2cnc3ccccc3c2N2CCCCCC2)cc1,–,–,–,–
COc1cccc(C2CC(=O)Nc3c2sc(C(=O)O)c3-c2ccc(C)cc2)c1 (stereo not drawn),30.4,–,–,–
CC(CCc1ccccc1)NC(=O)COc1ccccc1-c1nnc(-c2ccccc2)o1 (stereo not drawn),41,–,31,–
CCS(=O)(=O)N1CCC2(CC1)CN(c1cccnc1)c1ccccc12,–,–,–,–
CCOc1ccc(CC(=O)Nc2cc(N3CCCS3(=O)=O)ccc2C)cc1,43,–,–,–
Cc1csc(SCc2cc(=O)c(OC(=O)c3cccc(F)c3)co2)n1,–,–,–,–
CC(=O)Nc1ccc(S(=O)(=O)N2CCCC(C(=O)NCCc3ccccc3)C2)cc1 (stereo not drawn),–,–,–,–
